In PubChem BioAssay AID1700 (The Scripps Research Institute Molecular Screening Center, 2009) one finds inhibition data, which are given here for 96 compounds.

Among all 290,000 compounds or so, about 670 (0.23%) were called active. The sample as a whole holds a higher share of actives than the screen did. A number with no mark means an inactive call.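 Rule for the calls: active = inhibition above a per-plate limit of that plate's mean compound inhibition plus 3 SD (cut at about 60% in these data); inactive = the rest.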

The term inhibition denotes the relative decrease from the control value, in per cent.

The nature of the test: suppression of KLF5 promoter-driven luciferase – DLD-1 cells, luminescence, primary screen (AID 1700).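 Note: 0% = DMSO wells and 100% = LY294002 at 200 µM; higher means less KLF5 promoter-driven luciferase light.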 The following applies: DLD-1 KLF5 promoter-luciferase reporter, at 5 µM, active compounds read high.
As for `CCCOc1ccccc1C1CC(=O)Nc2cc3c(cc21)OCO3` (stereo unspecified), the inhibition is 46.2%. With `COc1cc(/C=C(\C#N)c2nc3ccccc3[nH]2)ccc1O` the figure was -74.6%. Under `CSc1nc(N(C)NC(=O)c2cccc(C)c2)c2ccccc2n1` stands 83.5% (active); under `CCN(CC)N=Nc1cccc(NC(C)=O)c1`, -51.2%; under `Cc1ccc(NC(=S)NCCc2ccc(Cl)cc2)c(C)c1`, -19%. Take `COc1cc2c(cc1OC)CN(C(=O)c1cc(=O)c3ccccc3o1)CC2`: the inhibition is 37.6%.

For the compound `CCCCCCn1c(CN2CCCCC2)nc2c1c(=O)n(C)c(=O)n2C`, the inhibition is 0.95%.

For `CC[C@]1(c2ccccc2OC)C(=O)N(C(=O)OC)N1C(=O)OC`, the inhibition was -7.14%. With `CN(c1ccccc1)S(=O)(=O)c1ccc2[nH]c(=O)[nH]c2c1` the figure was -38.8%; with `COc1ccc(S(=O)(=O)Nc2ccc3c(c2)OCO3)cc1Cl`, -5.73%; with `CC1CCC(NS(=O)(=O)c2ccc3c(c2)CC(=O)N3)CC1` (stereo unspecified), 10.7%.

On to `CCOC(=O)C1CCN(C(=O)Cn2nc(C)c3c(C)n(-c4ccccc4)nc3c2=O)CC1`, for which the inhibition was -39.7%. With `COc1cc2c(cc1OC)CN(C(=O)c1ccc(S(=O)(=O)N3CCCCCC3)cc1)CC2`, the inhibition is -28.3%. Under `CC(NC(=O)c1cc2cc(Cl)ccc2oc1=N)c1ccccc1` (stereo unspecified) stands -15.5%.

Turning to `O=C(NCCc1ccccc1)C(=O)NCC1OCCN1S(=O)(=O)c1cccs1` (stereo unspecified), the inhibition is -36.9%. Regarding `Oc1cccc(/C=N/Nc2ccc(Cl)nn2)c1O`, the inhibition is 84.3% (active). With `CC(C)Oc1ccc(/C=N/NC(=O)c2nnn(-c3nonc3N)c2CN(C)C2CCCCC2)cc1` the figure was -15.7%; with `O=C(NCCc1ccc(Cl)cc1)C1CCCN1C(=O)NCc1ccccc1` (stereo unspecified), -14.2%.

On to `COc1cc(N=Cc2c(O)[nH]c3ccccc23)cc(OC)c1OC`, for which the inhibition is 66.8% (active). Under `CCOc1cc(/C=C2\C(=N)N3N=C(C)SC3=NC2=O)ccc1OCCOc1ccccc1` stands -24.1%; under `Cc1ccc(-c2csc(NC3OC(=O)c4ccccc43)n2)cc1` (stereo unspecified), 9.97%.

In the case of `CN(c1cccc(NC(=O)c2ccc(CN3CCc4ccccc4C3)cc2)c1)S(C)(=O)=O`, the inhibition was -29.8%. With `COc1ccc(Nc2cc(C)nc(-n3nc(C)cc3C)n2)cc1` the figure was 75.5% (active). With `COc1ccc(NCCc2ccccn2)cc1` the figure was -36.1%; with `CCOc1ccc(C2C3=C(CCCC3=O)N(CC(=O)O)C3=C2C(=O)CCC3)cc1`, 0.17%; with `COc1ccc2[nH]cc(CCN3C(=O)c4ccc(C(=O)O)cc4C3=O)c2c1`, -177%. With `COc1ccc(NC(=O)c2cc(-c3ccc(C)cc3)on2)cc1` the figure was -28.2%.

With `Cc1csc(NC(=O)CSc2nnc(-c3cccnc3)o2)n1`, the inhibition is -90.3%.

Take `O=C(COc1ccc(Cl)cc1)NCCS(=O)(=O)N1CCN(c2ccc(F)cc2)CC1`: the inhibition was -3.45%. Under `O=C(N[C@@H](Cc1ccccc1)C(=O)OCc1ccccc1)c1nc[nH]c1C(=O)N[C@@H](Cc1ccccc1)C(=O)OCc1ccccc1` stands -14.8%; under `CCCCC(C(=O)NC(C)(C)C)N(Cc1ccccc1)C(=O)c1snc(C(N)=O)c1N` (stereo unspecified), -18.5%; under `COc1ccc(N=Cc2c(O)[nH]c3ccccc23)cc1OC`, -9.79%.

On to `CN(c1ccc2nc3ccccc3c(=O)n2n1)C1CCCCC1`, for which the inhibition was 90.6% (active).

Consider `COC(=O)c1cccc(C(=O)N2CCCC(Nc3ccc4c(c3)OCCO4)C2)c1` (stereo unspecified), for which the inhibition is -10.2%. With `N#Cc1ccc(C(=O)Nc2nc(-c3cccs3)c(C(=O)C(F)(F)F)s2)cc1`, the inhibition was 16.3%.

Turning to `Cc1c(NC(=O)CSCc2ccccc2)cccc1C(=O)O`, the inhibition is -44.3%. With `COc1ccc(C(=O)NN(C)c2nc(-c3ccccc3)cc(C)c2S(C)(=O)=O)cc1` the figure was -7.27%; with `CCn1c(SCC(=O)NC2CC2)nnc1-c1ccncc1`, -7.99%. With `Cc1ccc(CNC(=O)CCNS(=O)(=O)c2ccc(Br)s2)cc1` the figure was -6.34%; with `COc1cccc(/C=N/Nc2cc(C)nc(-c3ccccc3O)n2)c1O`, -137%. With `Cc1ccc(-c2cn3cc(C)ccc3n2)cc1` the figure was 81% (active); with `Cn1c(=O)c2c(nc(NCCNC(=O)c3ccco3)n2Cc2ccccc2F)n(C)c1=O`, -15%; with `COc1ccc(S(=O)(=O)n2nc(C)c(S(=O)(=O)N3CCOCC3)c2C)cc1`, -33.4%. As for `CCC(=O)N(CCc1ccccc1)Cc1cc2cc(C)ccc2[nH]c1=O`, the inhibition was -35.9%. As to `O=C(O)CC/C(=C\c1cc2c(cc1Br)OCO2)c1nc2ccccc2s1`, the inhibition was -12.1%. For `Oc1c(Cl)cc(Cl)c(Cl)c1Cc1c(O)c(Cl)cc(Cl)c1Cl`, the inhibition is 81% (active).

As for `Cc1cc(Oc2ccc(Cl)cc2)nc(SCC(=O)c2ccccc2)n1`, the inhibition is -18.8%. With `CC(=O)NCC(=O)NC1CCCc2c1cnn2-c1ccccc1F` (stereo unspecified) the figure was -24.6%. With `Cc1ccc(O)c(NC(=O)c2cc(-c3ccco3)on2)c1` the figure was -124%. With `C/C(=N\Nc1nncc2ccccc12)c1ccc(Cl)c([N+](=O)[O-])c1` the figure was -127%.

On to `Cc1ccc(O)c(CNc2nc3ccccc3[nH]2)c1`, for which the inhibition was -87.9%. Under `Cc1ccc(/C=N/NC(=O)COc2ccccc2-c2ccccc2)cc1` stands 77.9% (active).

As for `CCOc1ccc(Cn2nnc(C(=O)NCc3ccccc3)c2N)cc1`, the inhibition is -14.8%. As to `CCOc1ccccc1NC(=O)Cc1cccs1`, the inhibition was 4.44%. With `Cc1ccc(OC(=O)c2cncc(Br)c2)c(C)c1` the figure was -28.5%; with `CCCC(C(=O)n1nc(C)cc1C)C(NS(=O)(=O)c1ccc(C)cc1)c1ccccc1` (stereo unspecified), -5.65%; with `Cc1ccc2nc(-c3ccc(Br)cc3)cn2c1`, 48.8%. Turning to `COc1ccccc1C1C2=C(COC2=O)Nc2cc3c(cc21)OCO3` (stereo unspecified), the inhibition was 75.8% (active).

With `CCc1ccc(OCC2c3cc(OC)c(OC)cc3CCN2C(C)=O)cc1` (stereo unspecified), the inhibition is -8.46%.

For the compound `O=C(CSc1ccc(-c2ccccn2)nn1)Nc1ccccc1`, the inhibition was -2%. Under `O=c1[nH]c(NCCO)nnc1Cc1ccc(Cl)cc1` stands -8.33%.

For `Cc1ccc(OCCCC(=O)Nc2ccc(S(=O)(=O)Nc3cc(C)nc(C)n3)cc2)cc1`, the inhibition is 0.85%.

With `Cc1cccc(C(=O)NCCCN(C)CCCNC(=O)c2cccc(C)c2)c1`, the inhibition was -59.8%. With `O=C(Nc1nc2ccc([N+](=O)[O-])cc2s1)c1ccc(S(=O)(=O)N2CCCc3ccccc32)cc1` the figure was -18.3%; with `Cc1ccc2[nH]c(=O)c(CN(CCCN(C)C)C(=O)Nc3cccc(Cl)c3)cc2c1`, 109% (active); with `Cn1cc(C(=O)c2ccc(Cl)cc2Cl)cc1C(=O)NN`, -35.5%. With `COc1ccc(C(=O)Nc2ccc(NC(=O)C(C)C)nc2)cc1` the figure was -35%. Under `Cc1ccc(C2CC(=O)NC(SCC(=O)OCc3ccccc3)=C2C#N)o1` (stereo unspecified) stands 6.45%; under `Cc1cc(=O)n2nc(N3CCC(C(=O)Nc4c(F)c(F)c(F)c(F)c4F)CC3)sc2n1`, 13.4%; under `O=C(c1ccc(F)cc1)N1CCCC(C(=O)N2CCCCC2)C1` (stereo unspecified), -2.28%.

With `c1ccc(-n2nc3ccccc3n2)cc1`, the inhibition is -2.18%. With `Cc1cccc(C)c1OCCN1CCOCC1` the figure was -15.7%; with `CC(=O)c1ccc(N2Cc3ccccc3C2)cc1`, -125%; with `COc1cccc(/C=N/Nc2ccc(Cl)nn2)c1`, -91.5%.

`CC(C)CCn1c(=O)c2c(nc3n2CCCN3Cc2ccccc2)n(C)c1=O`: the inhibition was -4.63%.

Regarding `Cn1nccc1C(=O)NC1CCCc2c1cnn2-c1ccc(F)cc1F` (stereo unspecified), the inhibition was 64.7% (active). On to `Cc1ccc(S(=O)(=O)N(C)CC(=O)NCCc2c[nH]c3ccccc23)cc1`, for which the inhibition is -25.4%.

As to `Cc1ccc(-c2cc(=O)c3ccc(Cl)cc3[nH]2)cc1`, the inhibition is -4.81%.

Regarding `O=C(N/N=C/c1sc(N2CCCCC2)nc1-c1cccs1)c1cccnc1`, the inhibition was -30.2%. In the case of `Cc1ccn2c(=O)c(C(=O)NCCC3=CCCCC3)c(O)nc2c1`, the inhibition is 2.41%.

For `O=C(N/N=C1\CCSC1)c1cc(Cl)ccc1O`, the inhibition is -24.9%.

In the case of `Cc1c(CC(=O)NCC(=O)NCC(=O)O)c(=O)oc2cc3oc4c(c3cc12)CCCC4`, the inhibition is -28.3%. For `COc1ccc(S(=O)(=O)N(CC(=O)N/N=C/c2ccc(C(=O)O)cc2)Cc2ccccc2)cc1OC`, the inhibition is 5.79%. Under `COC(=O)CNC(=O)c1ccccc1F` stands -16.9%; under `O=C(CCn1nnnc1CN1CCOCC1)N1CCC(c2ccccc2Cl)C1` (stereo unspecified), -1.39%. As to `CCOc1cc(C(=O)N2CCc3cc(OC)c(OC)cc3C2)ccc1OC(F)F`, the inhibition is 73.9% (active). Consider `Cc1ccc(C)c(N2CCN(C(=O)CCCn3c(=O)c4cccn4c4cccnc43)CC2)c1`, for which the inhibition was 5.08%. Regarding `COc1ccc(C(=O)Nc2ccccc2C(=O)N/N=C/c2ccc(O)c(OC)c2)cc1`, the inhibition was 99.4% (active). With `Cn1nccc1C(=O)NC1CCCc2c1cnn2-c1ccccc1F` (stereo unspecified) the figure was -17%. Under `COc1cccc(-c2nc(CS(=O)CC(=O)NCc3ccc(F)cc3)c(C)o2)c1` (stereo unspecified) stands -11.1%. Under `CCCCC[C@H]1CN(C2CCCCC2)C(=O)[C@@H]1CC(=O)NCc1ccc(OC)cc1` stands -12.3%; under `Cc1cc(Cl)c2oc(C(=O)N(C)C(C)c3ccccn3)c(C)c2c1` (stereo unspecified), -79%; under `O=C(CN1CCC(O)(c2cccc(C(F)(F)F)c2)CC1)NCCc1ccccc1`, -13%. For the compound `Cc1ccc2c(c1)N(S(=O)(=O)c1cc(-c3cc(C)no3)ccc1C)CCO2`, the inhibition was -37.9%. For `CCCCCCCCn1c2c(c(=N)c3c1CCC3)CCCC2`, the inhibition was 72.8% (active).

Consider `O=c1[nH]cccc1-c1nc2ccccc2n1Cc1ccc(Cl)cc1`, for which the inhibition was -29.9%.
